According to PubChem BioAssay:
Several values for one entry are separate records, joined by “and”; a condition that tells them apart may be missing. Equal values may be shown once. Results filed as inconclusive are left out. For part of these data: Entries with a potency or affinity are not part of this list. Activity calls are given as the source filed them.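 How the source made its calls, unless noted: active means compounds killing one labelled cell type while sparing the other, by normalised counts and ratio limits, not self-fluorescent; inactive means the rest.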

Assays:
[1] = differential killing of epithelial or mesenchymal cells, primary screen, imaging, PC-3E GFP, TEM4-18 mCherry, co-culture (AID 1345086); details: imaging cell counts, at 1 µM; for red/green cell ratio (normalised): actives lie on both sides;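 on all read-outs here: cells exposed to compound for 72 h before imaging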;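 on red/green cell ratio (normalised): normalised mesenchymal count divided by normalised epithelial count so high means epithelial killing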
[2] = test system: Aerobactin synthetase IucA (Klebsiella pneumoniae hvKP1); assay: Biochemical IucA enzyme inhibition primary screen of the Spectrum library (AID 1346200; call rule not given here;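 further: 100% = wells without compound and 0% = wells lacking enzyme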); details: malachite green pyrophosphate, A620, at 8 µM, stronger effect = lower value
[3] = sensitizers of A549 cells to miR-34 induction, primary screen, imaging, A549 dox-inducible miR-34, nuclei and caspase counts (AID 1347080;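 active means compounds whose cell count with miR-34 switched on is under 0.7 times the count with it off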); details: A549 miR-34 inducible, Hoechst nuclei count, 48 h
[4] = target: Mitogen-activated protein kinase 7 (Homo sapiens) (UniProt Q13164); assay: ERK5 transactivation activators in reporter cells, primary screen, cell-based, HTS (AID 1508626;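 active means luciferase signal above three times the same-plate solvent-only control wells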;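 further: luciferase driven by Gal4-ERK5 fusion binding five Gal4 sites before minimal TATA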); details: HeLa Gal4-ERK5 transactivation, 18 h, at 5 µM, stronger effect = higher value
[5] = polyglutamine-triggered caspase-3 activation inhibitors, cell-based (AID 1583); details: polyglutamine-induced caspase-3 activation, cell assay; stronger effect = higher value;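 tested at 10 µM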
[6] = suppressors of polyQ aggregation in yeast, 75Q-TubU reporter (AID 1593); details: Yeast 75Q polyglutamine aggregation reporter
[7] = rescue of polyQ-huntingtin neuronal dysfunction in worms, whole organism, C. elegans mechanosensory neurons, N-terminal huntingtin (AID 1599); details: touch response, stronger effect = higher value
[8] = inhibitors of mitochondrial cytochrome c release, biochemical, purified mitochondria (AID 1603); details: stronger effect = lower value;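 further: mouse liver mitochondria challenged with calcium chloride; signal normalized to the plate average as 100%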
[9] = inhibitors of polyQ protein aggregation (AID 1604); details: polyglutamine-induced protein aggregation inhibition assay; stronger effect = higher value; tested at 2.5 µM
[10] = enhancers of glutamate uptake in motor neurons, MN-1 cell line (AID 1612); details: MN-1 motor neuron cells, stronger effect = higher value;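 further: tested at 1 µM final; 0% = mean of DMSO vehicle wells on each plate; positive means more glutamate uptake than control and negative means less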
[11] = reducers of polyQ inclusions in PC12 cells, cell-based, NGF-treated PC12, GFPQ80 (AID 1614); details: PC12 NGF-treated GFP-polyQ80 inclusion reduction;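 further: lower means fewer inclusions and 0 means no inclusions at all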
[12] = suppressors of polyglutamine aggregation in yeast, 75Q-TubH (AID 1616); details: S. cerevisiae 75Q-TubH polyglutamine aggregation suppression; stronger effect = higher value
[13] = liver-stage malaria parasite growth inhibition, primary screen, cell-based, HepG2, luciferase luminescence, HepG2 viability (AID 624349; in the data active means parasite load remaining mostly below about 12%, no sharp cut-off; inactive means mostly above about 10%;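 further: 100% = mean of DMSO negative control wells on the same plate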); details: P. berghei liver stage in HepG2, luciferase luminescence, concentration not given here; parasite load remaining: stronger effect = lower value; viability: measured here: HepG2 viability without parasites
[14] = growth inhibition of DIPG glioma cells, dose response, cell-based, SU-DIPG-XVII, MIPE5.0, CellTiter-Glo, qHTS (AID 1347060; cut-off not given, nearly all actives have AC50 up to about 26 µM); details: SU-DIPG-XVII viability, CellTiter-Glo ATP luminescence
[15] = growth inhibition of DIPG glioma cells, dose response, cell-based, JHH-DIPG-1, MIPE4.0, CellTiter-Glo, qHTS (AID 1347062; cut-off not given, nearly all actives have AC50 up to about 27 µM); details: JHH-DIPG-1 viability, CellTiter-Glo ATP luminescence
[16] = growth inhibition of DIPG glioma cells, dose response, cell-based, SU-DIPG-XIII, MIPE5.0, CellTiter-Glo, qHTS (AID 1347064; cut-off not given, nearly all actives have AC50 up to about 23 µM); details: SU-DIPG-XIII viability, CellTiter-Glo ATP luminescence
[17] = viability loss in pontine glioma line – cell-based, SU-DIPG-XXV, MIPE5.0, CellTiter-Glo, qHTS, dose response (AID 1347065; cut-off not given, nearly all actives have AC50 up to about 26 µM;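 further: cells exposed to compound for 48 hours before ATP readout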); details: CellTiter-Glo ATP luminescence
[18] = SU-DIPG-VI glioma cell viability, MIPE4.0 library, CellTiter-Glo luminescence, qHTS (AID 1347066; cut-off not given, nearly all actives have AC50 up to about 30 µM;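 further: cells exposed to compound for 48 hours before readout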); details: CellTiter-Glo ATP luminescence
[19] = protection against mutant huntingtin cytotoxicity, PC12 cells, LDH release (AID 1610); details: PC12 mutant huntingtin toxicity, final LDH at 4 uM, stronger effect = lower value
[20] = counts scaled to control wells, 1 = unselective
[21] = measured here: epithelial PC-3E GFP cell survival
[22] = measured here: mesenchymal TEM4-18 mCherry cell survival
[23] = measured here: relative caspase fold change +Dox/-Dox
[24] = measured here: total cells with miR-34 induction, stronger effect = lower value
[25] = measured here: total cells without miR-34 induction

Sequence of Mitogen-activated protein kinase 7 (Homo sapiens) (Q13164 whole entry, looked up, the tested form may be a part): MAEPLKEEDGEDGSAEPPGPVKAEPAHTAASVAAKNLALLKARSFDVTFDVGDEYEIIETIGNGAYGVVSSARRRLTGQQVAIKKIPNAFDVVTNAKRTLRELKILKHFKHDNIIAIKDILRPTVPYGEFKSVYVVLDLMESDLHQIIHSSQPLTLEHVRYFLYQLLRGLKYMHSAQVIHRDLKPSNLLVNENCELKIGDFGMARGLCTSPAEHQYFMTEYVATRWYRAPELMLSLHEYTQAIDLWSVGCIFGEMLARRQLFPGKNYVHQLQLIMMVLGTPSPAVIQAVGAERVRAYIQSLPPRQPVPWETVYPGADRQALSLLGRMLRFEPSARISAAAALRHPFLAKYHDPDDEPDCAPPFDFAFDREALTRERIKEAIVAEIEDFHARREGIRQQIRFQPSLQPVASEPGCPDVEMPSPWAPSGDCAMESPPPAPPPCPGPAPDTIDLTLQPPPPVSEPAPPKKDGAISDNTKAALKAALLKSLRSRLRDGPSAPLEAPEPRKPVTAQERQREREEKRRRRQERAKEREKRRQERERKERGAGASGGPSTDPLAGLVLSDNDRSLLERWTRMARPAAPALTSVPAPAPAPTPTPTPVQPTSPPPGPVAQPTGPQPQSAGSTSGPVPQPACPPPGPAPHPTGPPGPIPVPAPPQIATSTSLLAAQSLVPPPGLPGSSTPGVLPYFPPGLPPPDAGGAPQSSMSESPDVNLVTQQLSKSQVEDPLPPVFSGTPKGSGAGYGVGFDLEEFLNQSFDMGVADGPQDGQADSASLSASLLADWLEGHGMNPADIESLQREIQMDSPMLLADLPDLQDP

CCC(C)[C@H]1O[C@]2(C=C[C@@H]1C)C[C@@H]1C[C@@H](C/C=C(\C)[C@@H](OC3C[C@H](OC)C(O[C@H]4C[C@H](OC)[C@@H](O)[C@H](C)O4)[C@H](C)O3)[C@@H](C)/C=C/C=C3\COC4[C@H](O)C(C)=C[C@@H](C(=O)O1)[C@]34O)O2 (some centres not stated)
red/green cell ratio (normalised) [1, 20]: 0.68 (inactive) | normalised cell number [1, 21]: 0.88 | normalised cell number [1, 22]: 0.6

C[N+]1(C)CCc2cc3c(cc2[C@H]1C1OC(=O)c2c1ccc1c2OCO1)OCO3 (some centres not stated)
red/green cell ratio (normalised) [1, 20]: 0.88 (inactive) | normalised cell number [1, 21]: 1.35 | normalised cell number [1, 22]: 1.18 | activity remaining [2]: 129% (inactive)

C[C@]12C=CC(=O)C=C1CCC1C2CC[C@]2(C)C(=O)CCC12 (some centres not stated)
red/green cell ratio (normalised) [1]: 1.05 (inactive) | normalised cell number [1, 21]: 1.06 | normalised cell number [1, 22]: 1.12

CN(CCC(N)CC(=O)N[C@H]1C=CC(n2ccc(N)nc2=O)O[C@@H]1C(=O)O)C(=N)N (some centres not stated)
red/green cell ratio (normalised) [1, 20]: 0.77 (inactive) | normalised cell number [1, 21]: 1.2 | normalised cell number [1, 22]: 0.93 | activity remaining [2]: 109% (inactive)

CN1C2CC(=O)CC1[C@H](O)C2 (some centres not stated)
red/green cell ratio (normalised) [1, 20]: 0.81 (inactive) | normalised cell number [1, 21]: 1.25 | normalised cell number [1, 22]: 1.01

C=Cc1cc(OC)c2c(c1)c(=O)oc1c2cc(OC)c2c(O)ccc([C@@H]3O[C@@H](C)[C@H](OC(C)=O)[C@H](N(C)C)[C@H]3O)c21
red/green cell ratio (normalised) [1, 20]: 0.75 (inactive) | normalised cell number [1, 21]: 0.41 | normalised cell number [1, 22]: 0.31

CCN1C[C@]2(OC(=O)c3ccccc3NC(C)=O)CCC(OC)[C@]34C1[C@@H](CC23)[C@@]1(O)CC(OC)[C@H]2CC4C1(O)[C@H]2OC (some centres not stated)
red/green cell ratio (normalised) [1]: 1 (inactive) | normalised cell number [1, 21]: 0.94 | normalised cell number [1, 22]: 0.93

C[C@H]1COc2c(N3CCNCC3)c(F)cc3c(=O)c(C(=O)O)cn1c23
red/green cell ratio (normalised) [1, 20]: 0.98 (inactive) | normalised cell number [1, 21]: 1.08 | normalised cell number [1, 22]: 1.06

C[C@]12CCC3C(CC[C@H]4C[C@H](O)CC[C@]34C)C1CCC2=O (some centres not stated)
red/green cell ratio (normalised) [1]: 1.16 (inactive) | normalised cell number [1, 21]: 0.84 | normalised cell number [1, 22]: 0.97

CCC(C)C1C(=O)OC(C(C)C)C(=O)N(C)C(C(C)C)C(=O)OC(C(C)C)C(=O)N(C)C(C(C)C)C(=O)OC(C(C)C)C(=O)N1C (configuration not stated)
red/green cell ratio (normalised) [1, 20]: 0.98 (inactive) and 0.86 (inactive) | normalised cell number [1, 21]: 1.02 and 0.67 | normalised cell number [1, 22]: 1 and 0.58

O=C1CCCC2C3CC(CN12)[C@@H]1CCCCN1C3 (some centres not stated)
red/green cell ratio (normalised) [1, 20]: 1.13 (inactive) | normalised cell number [1, 21]: 0.86 | normalised cell number [1, 22]: 0.98 | activity remaining [2]: 119% (inactive)

CN1C(=O)c2ccccc2NC(=O)[C@@H]1Cc1ccccc1
red/green cell ratio (normalised) [1, 20]: 1.03 (inactive) | normalised cell number [1, 21]: 1.1 | normalised cell number [1, 22]: 1.13

C=CCSSCC=C
red/green cell ratio (normalised) [1]: 1.09 (inactive) | normalised cell number [1, 21]: 0.87 | normalised cell number [1, 22]: 0.95 | activity remaining [2]: 94.6% (inactive)

Cc1c(O)c(O)cc2c1CC=C1[C@@]2(C)CC[C@@]2(C)C3C[C@](C)(C(=O)O)CC[C@]3(C)CC[C@]12C (some centres not stated)
red/green cell ratio (normalised) [1]: 0.65 (inactive) | normalised cell number [1, 21]: 0.64 | normalised cell number [1, 22]: 0.41 | activity remaining [2]: 103% (inactive)

COc1cccc([C@]2(O)CCCC[C@H]2CN(C)C)c1
red/green cell ratio (normalised) [1]: 1.34 (inactive) | normalised cell number [1, 21]: 1.13 | normalised cell number [1, 22]: 1.5 | activity remaining [2]: 98.7% (inactive) | fold change ([3]; stronger effect = lower value): 0.9 (inactive) | fold change [3, 23]: 6.33 | cell count [3, 24]: 11600 | cell count [3, 25]: 12900

C[C@]12CCC3C(CC[C@H]4C[C@@H](O)CC[C@]34C)C1CCC2=O (some centres not stated)
red/green cell ratio (normalised) [1]: 0.99 (inactive) | normalised cell number [1, 21]: 1.2 | normalised cell number [1, 22]: 1.19 | activity remaining [2]: 102% (inactive)

C=C(C)C1Cc2c(ccc3c(=O)c4c(oc23)COc2cc(OC)c(OC)cc2-4)O1 (configuration not stated)
red/green cell ratio (normalised) [1]: 0.91 (inactive) | normalised cell number [1, 21]: 0.94 | normalised cell number [1, 22]: 0.86 | activity remaining [2]: 126% (inactive) | luciferase signal [4]: 56 AU (inactive)

C#CC1(O)CCC2C3CCC4=CC(=O)CCC4(C)C3CCC21C (configuration not stated)
inhibition [5]: 4.95% | score [6]: 0.22 | rescue above control [7]: 3.19 | cytochrome c release ratio [8]: 0.95 | inhibition of aggregation [9]: 63.6% | glutamate uptake change [10]: 12.9% | inclusion score [11]: 2 | aggregation suppression score [12]: 1.19 | parasite load remaining [13]: 62% (inactive) and 21.3% (inactive) | viability [13]: 93.9% and 81% | red/green cell ratio (normalised) [1]: 0.77 (inactive) | normalised cell number [1, 21]: 1.21 | normalised cell number [1, 22]: 0.93 | activity remaining [2]: 112% (inactive) | outcome [14]: inactive | outcome [15]: inactive | outcome [16]: inactive | outcome [17]: inactive | outcome [18]: inactive | fold change ([3]; stronger effect = lower value): 0.935 (inactive) | fold change [3, 23]: 2.1 | cell count [3, 24]: 10400 | cell count [3, 25]: 11100

C=C[C@H]1CN2CC[C@H]1C[C@@H]2[C@@H](OC(=O)OCC)c1ccnc2ccc(OC)cc12
inhibition [5]: 11.7% | score [6]: 1.24 | rescue above control [7]: 17 | cytochrome c release ratio [8]: 1.43 | inhibition of aggregation [9]: 70.5% | glutamate uptake change [10]: 9.82% | aggregation suppression score [12]: 1.15 | parasite load remaining [13]: 53% (inactive) | viability [13]: 91.4% | red/green cell ratio (normalised) [1]: 1.15 (inactive) | normalised cell number [1, 21]: 0.67 | normalised cell number [1, 22]: 0.77 | activity remaining [2]: 98.2% (inactive) | fold change ([3]; stronger effect = lower value): 0.94 (inactive) | fold change [3, 23]: 1.23 | cell count [3, 24]: 11100 | cell count [3, 25]: 11800

O=C(NC(=O)c1c(F)cccc1F)Nc1ccc(Cl)cc1
red/green cell ratio (normalised) [1]: 1 (inactive) | normalised cell number [1, 21]: 0.99 | normalised cell number [1, 22]: 0.99 | activity remaining [2]: 122% (inactive) | luciferase signal [4]: 32 AU (inactive)

C=C[C@H]1CN2CC[C@H]1C[C@@H]2[C@H](O)c1ccnc2ccccc12
inhibition [5]: 15.4% | score [6]: 1.55 | rescue above control [7]: 3.43 | cytochrome c release ratio [8]: 0.96 | inhibition of aggregation [9]: -10.6% | normalised LDH release [19]: 0.806 | glutamate uptake change [10]: 4.38% | inclusion score [11]: 2 | aggregation suppression score [12]: 1.26 | parasite load remaining [13]: 84.2% (inactive) and 28.1% (inactive) | viability [13]: 73.3% and 88.8% | red/green cell ratio (normalised) [1]: 1.26 (inactive) | normalised cell number [1, 21]: 0.87 | normalised cell number [1, 22]: 1.1 | activity remaining [2]: 125% (inactive) | fold change ([3]; stronger effect = lower value): 0.93 (inactive) | fold change [3, 23]: 2.81 | cell count [3, 24]: 12200 | cell count [3, 25]: 13100

C[C@@H]1CC(Cl)CC[C@H]1C(=O)OC(C)(C)C (some centres not stated)
red/green cell ratio (normalised) [1]: 1.02 (inactive) | normalised cell number [1, 21]: 1.09 | normalised cell number [1, 22]: 1.12 | activity remaining [2]: 119% (inactive)
